Data reported in article PMC5540273 (PLoS ONE, 2017).

What was measured:
Conditions in all cases: concentration: 1 μM, replicates: in singlicate; n = 1
[1] = test system: T1, YANK2
T1 construct: gene STK32B

[2] = test system: T2, YANK3
T2 construct: gene STK32C

[3] = test system: T3, YES
T3 construct: gene YES1

[4] = test system: T4, YSK1
T4 construct: gene STK25

[5] = test system: T5, YSK4
T5 construct: gene MAP3K19

[6] = test system: ZAK
[7] = test system: ZAP70
[8] = test system: T6, p38-alpha
T6 construct: gene MAPK14

[9] = test system: T7, p38-beta
T7 construct: gene MAPK11

[10] = test system: p38-delta
[11] = test system: T8, p38-gamma
T8 construct: gene MAPK12
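Further: KINOMEscan kinase panel screen.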

Row | Compound | %Inh [1] | %Inh [2] | %Inh [3] | %Inh [4] | %Inh [5] | %Inh [6] | %Inh [7] | %Inh [8] | %Inh [9] | %Inh [10] | %Inh [11]
1 | CC(C)c1ccc(O)cc1Nc1ccnc2ccc(C(F)(F)F)cc12 [GW482059] | 2% | 0% | 0% | 0% | 73% | 9% | 0% | 0% | 0% | 1% | 0%
2 | Cn1cncc1-c1cc2c(Nc3ccc(OCc4ccccc4)cc3)ncnc2cn1 [GW281179] | 0% | 15% | 19% | 4% | 27% | 43% | 20% | 0% | 0% | 52% | 0%
3 | CC(C)c1cc(-c2ccc3c(N)n[nH]c3c2)nc(N)n1 [GSK2250882] | 0% | 19% | 16% | 14% | 33% | 11% | 0% | 9% | 0% | 18% | 43%
4 | Cc1ccc(NC(=O)Nc2ccc(Cl)cc2)cc1-c1ccc(C(=O)Nc2ccncc2)cc1 [GSK1398472] | 4% | 0% | 17% | 15% | 56% | 64% | 7% | 72% | 34% | 42% | 23%
5 | Cc1ccc(NC(=O)c2ccc(Cl)cc2)cc1-c1ccc(C(=O)Nc2ccncc2)cc1 [GSK1398467] | 10% | 17% | 18% | 0% | 40% | 17% | 6% | 65% | 29% | 27% | 0%
6 | Cc1c(Cn2c(C)c(C)n3c(=O)cc(N4CCOCC4)nc23)cccc1C(F)(F)F [GSK2328680] | 0% | 0% | 7% | 14% | 0% | 16% | 0% | 21% | 0% | 33% | 0%
7 | O=C(Nc1n[nH]c2cc(-c3ccsc3)ccc12)C1CC1 [SB-732932] | 0% | 20% | 12% | 5% | 94.7% | 5% | 0% | 16% | 8% | 0% | 28%
8 | CNc1nc(-c2ccc3c(N)n[nH]c3c2)cc(N2C[C@@H](C(=O)Nc3ccccc3)CC[C@H]2C)n1 [GSK2298859] | 89% | 32% | 2% | 0% | 17% | 0% | 0% | 22% | 0% | 0% | 0%
9 | Cc1ccc(NC(=O)Nc2ccc(Cl)c(C(F)(F)F)c2)cc1-c1ccc(C(=O)Nc2ccncc2)cc1 [GSK1398470] | 0% | 10% | 7% | 0% | 72% | 59% | 0% | 95.9% | 96.2% | 0% | 27%
10 | Fc1ccc(-c2nn3cccc(F)c3c2-c2ccncc2)cc1 [GW475620] | 46% | 12% | 5% | 0% | 14% | 25% | 3% | 97.6% | 16% | 21% | 0%
11 | Fc1ccc(-c2nc[nH]c2-c2ccncc2)cc1 [SB-217360] | 28% | 0% | 0% | 0% | 22% | 0% | 0% | 97.9% | 21% | 0% | 39%
12 | CS(=O)(=O)CCNCc1nc(-c2ccc3ncnc(Nc4ccc5c(cnn5Cc5ccccc5)c4)c3c2)cs1.Cl.Cl [GW569716] | 0% | 0% | 21% | 0% | 36% | 0% | 0% | 4% | 0% | 18% | 0%
13 | Cc1ccccc1Cn1ccn2c(=O)cc(N3CCOCC3)nc12 [GSK2269905] | 0% | 7% | 19% | 16% | 28% | 0% | 0% | 0% | 0% | 7% | 0%
14 | Cc1ccc(NC(=O)Nc2ccccc2)cc1-c1ccc(C(=O)Nc2ccncc2)cc1 [GSK1398471] | 5% | 0% | 12% | 21% | 94.6% | 53% | 0% | 0% | 0% | 19% | 12%
15 | CCn1c(-c2c(N)noc2C)nc2cnccc21 [SB-737856] | 0% | 17% | 19% | 58% | 44% | 30% | 0% | 0% | 0% | 16% | 0%
16 | COC(=O)c1cccc(NC(=O)NC2CCN(c3ccnc(Nc4ccc(OC)cc4)n3)C2)c1 (stereo not shown) [GSK1379746] | 0% | 8% | 13% | 0% | 22% | 0% | 0% | 3% | 0% | 6% | 0%

Row | Compound | %Inh [1] | %Inh [2] | %Inh [3] | %Inh [4] | %Inh [5] | %Inh [6] | %Inh [7] | %Inh [8] | %Inh [9] | %Inh [10] | %Inh [11]
17 | COc1ccc(Nc2nccc(N3CCC(NC(=O)c4cc5ccccc5s4)C3)n2)cc1 (stereo not shown) [GSK1379738] | 6% | 0% | 17% | 7% | 47% | 60% | 0% | 20% | 0% | 42% | 9%
18 | CNc1cc(-c2ccc3c(N)n[nH]c3c2)nc(N)n1 [GSK2224810] | 8% | 0% | 0% | 6% | 58% | 0% | 0% | 23% | 0% | 38% | 0%
19 | Nc1cccc(-c2ccc3c(N)n[nH]c3c2)n1 [GSK2192730] | 0% | 0% | 0% | 26% | 83% | 10% | 3% | 8% | 0% | 22% | 0%
20 | CNc1nc(-c2ccc3c(N)n[nH]c3c2)cc(N2C[C@@H](C(=O)NC3CCCCC3)OC[C@H]2C)n1 [GSK2375584] | 2% | 22% | 14% | 5% | 15% | 0% | 0% | 23% | 0% | 42% | 23%
21 | Cc1ccc(-c2nc(Nc3ccncc3)c3ccccc3n2)s1 [GSK189015] | 12% | 28% | 5% | 0% | 0% | 0% | 0% | 0% | 0% | 49% | 12%
22 | CC(=O)c1cccc(NC(=O)NC2CCN(c3ccnc(Nc4ccc(F)cc4)n3)C2)c1 (stereo not shown) [GSK1379710] | 0% | 6% | 0% | 0% | 20% | 9% | 0% | 30% | 0% | 14% | 3%
23 | CN1c2ccc(-c3ccc(C(N)=O)cc3)cc2-c2[nH]ncc2S1(=O)=O | 0% | 0% | 0% | 0% | 0% | 5% | 5% | 0% | 4% | 38% | 0%
24 | CC(=O)c1c(C)c2cnc(Nc3ccc(N4CCNCC4)cn3)nc2n(C2CCCC2)c1=O | 0% | 0% | 6% | 0% | 10% | 0% | 0% | 0% | 0% | 22% | 6%
25 | Cc1cccc2c(-c3ccncn3)c(-c3ccc(F)cc3)nn12 [GW515532] | 41% | 18% | 0% | 8% | 16% | 9% | 20% | 91.6% | 1% | 15% | 20%
26 | COc1ccc(Nc2nccc(-c3ccc(NC(=O)c4cc5cc(F)ccc5[nH]4)cc3)n2)cc1 [GSK1229496] | 0% | 0% | 0% | 0% | 8% | 6% | 0% | 4% | 0% | 43% | 1%
27 | CC(=O)c1c(C)c2cnc(Nc3ccn(C)n3)nc2n(C2CCCC2)c1=O | 0% | 2% | 1% | 0% | 18% | 0% | 0% | 0% | 0% | 15% | 0%
28 | O=C1NC(=O)C(c2ccc(Cl)cc2)=C1Nc1cccc(Cl)c1 [SB-317651] | 0% | 0% | 0% | 0% | 0% | 16% | 5% | 13% | 0% | 5% | 11%
29 | COc1ccc(Nc2nccc(NCCNC(=O)Nc3cc(C)ccc3C)n2)cc1 [GSK1379899] | 0% | 0% | 0% | 0% | 4% | 3% | 0% | 0% | 0% | 21% | 0%
30 | FC(F)(F)c1ccccc1-c1cc(-c2c[nH]nc2-c2ccccn2)ccn1 [GW679396] | 18% | 13% | 0% | 0% | 0% | 0% | 0% | 95.4% | 18% | 17% | 0%
31 | COc1ccc(Nc2nccc(N3CCC(NC(=O)C(C)c4ccc(Cl)cc4)CC3)n2)cc1 (stereo not shown) [GSK1379812] | 2% | 1% | 0% | 0% | 0% | 0% | 0% | 1% | 0% | 27% | 2%
32 | Cn1cnc2c(N)ncnc21 [SKF-97623] | 0% | 0% | 0% | 0% | 0% | 0% | 12% | 0% | 0% | 4% | 0%
